Compound activity from PubChem.
The list is not random: actives were taken first. Their share in the collection is about 1.2%.
GLD-1 RNA inh – GLD-1-TGE RNA interaction inhibition (C. elegans) | inhibition, % at 5.96 µM | AID 2280 | purified GLD-1 + fluorescein TGE RNA, fluorescence polarization | 320,000 compounds, 0.44% hits | Q17339;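 active = percent inhibition above a per-plate cutoff, the plate mean of test compounds plus 3 SD, cut at about 30% in these data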
MEX-5 binding – C. elegans MEX-5 TCR-2 RNA binding activity. 300,000 compounds, 0.38% hits. Q9XUB2. activity score (negative = inhibition of binding), % at 10 µM. MEX-5/FITC-TCR2 RNA binding, fluorescence polarization; active compounds read low;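 active = inhibition past about -25% in most replicates, and total fluorescence under double the plate's negative control median, limit read from the data; inconclusive = replicates evenly split on the limit, or fluorescence at least double controls; inactive = too little inhibition in most replicates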
Target sequence (Q9XUB2 whole entry, looked up): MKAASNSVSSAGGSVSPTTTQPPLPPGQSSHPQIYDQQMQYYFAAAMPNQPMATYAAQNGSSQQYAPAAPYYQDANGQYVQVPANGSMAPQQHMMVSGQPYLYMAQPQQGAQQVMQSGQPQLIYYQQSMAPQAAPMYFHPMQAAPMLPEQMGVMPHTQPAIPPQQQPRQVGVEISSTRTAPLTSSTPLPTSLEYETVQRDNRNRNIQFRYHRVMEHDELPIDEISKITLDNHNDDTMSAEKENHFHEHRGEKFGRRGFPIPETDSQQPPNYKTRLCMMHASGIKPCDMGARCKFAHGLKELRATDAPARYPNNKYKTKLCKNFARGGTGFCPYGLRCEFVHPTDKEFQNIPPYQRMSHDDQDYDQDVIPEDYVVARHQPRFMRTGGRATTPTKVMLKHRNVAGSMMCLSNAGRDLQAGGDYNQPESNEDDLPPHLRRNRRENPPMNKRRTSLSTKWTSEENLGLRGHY
eLon inh – inhibitors of E. coli Lon protease. P0A9M0. purified E. coli Lon protease, fluorescence polarization. inhibition, % at 7.94 µM. 360,000 compounds, 0.42% hits. AID 602123; in the data active = inhibition above about 13%, passing the limit was not always enough
LANA DNA inh – blocks KSHV LANA C-terminal domain binding to DNA | MBP-C-LANA/FAM-LBS DNA binding, fluorescence polarization | 340,000 compounds, 0.078% hits | inhibition, % at 9 µM;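 active = highest replicate inhibition at or above 60% at 9 µM, even if other replicates fall short; inactive = all replicates below 60% inhibition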
BCLXL inh – Bcl-xL (human) inhibition; GST-Bcl-xL / FITC-Bim BH3 peptide fluorescence polarization; inhibition, % at 10.9 µM; 320,000 compounds, 0.7% hits;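 active = inhibition above the mean of all tested compounds plus 3 SD, cutoff set per campaign, cut at about 30% in these data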;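 note: inhibitors lower millipolarization by displacing the labeled peptide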
Target sequence (Q07817 whole entry, looked up): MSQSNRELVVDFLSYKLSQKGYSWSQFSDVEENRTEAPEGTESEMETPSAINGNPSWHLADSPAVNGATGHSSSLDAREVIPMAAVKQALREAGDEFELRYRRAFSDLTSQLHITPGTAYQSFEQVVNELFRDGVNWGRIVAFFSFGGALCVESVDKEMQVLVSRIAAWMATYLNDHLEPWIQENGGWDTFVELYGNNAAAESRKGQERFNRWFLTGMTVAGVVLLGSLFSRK
Keap1-Nrf2 PPI – Keap1-Nrf2 (human) interaction inhibition; Q14145; Keap1 Kelch-Nrf2 peptide fluorescence polarization, 1536-well; inhibition, % at 9.4 µM; 340,000 compounds, 0.15% hits; in the data active = inhibition above about 12%; inconclusive = no clear call, values can overlap the other calls; inactive = below about 7.3%;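 note: human Keap1 Kelch domain with fluorescein labeled Nrf2 9mer peptide probe; higher means more block of Keap1 binding to Nrf2 peptide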
Keap1 TSA – binds and thermally shifts human Keap1 Kelch domain. 400 compounds, 8% hits. Keap1 Kelch thermal shift, delta Tm; active compounds read high. shares compounds with Keap1-Nrf2 PPI. max delta Tm, degrees C. AID 651823; in the data active = max delta Tm above about 0.48 degrees C
Sypro dye melt – dye artifact in Keap1 thermal shift counter-screen. shares compounds with Keap1-Nrf2 PPI. Sypro Orange dye-only thermal melt, no protein, delta Tm; top dose 26 µM. delta Tm, degrees C (concentration not given with the values). 140 tested, under 10 active. AID 651858;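 active = at highest dose tested, delta Tm positive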
E coli Lon conf – confirmation of E. coli Lon protease inhibitors | inhibition, % at 7.94 µM | shares compounds with eLon inh | purified E. coli Lon, fluorescence polarization | 1,400 compounds, 31% hits; in the data active = inhibition above about 16%
Of the large screens only hits and unclear results are named; the others gave an inactive call (follow-up assays come after a bar, where shown).

Cc1sc2cc3c(c(C(=O)c4ccccc4)[n+]2c1C)-c1cccc2cccc-3c12	none (no result: eLon inh, LANA DNA inh, Keap1-Nrf2 PPI)
O=C1NC[C@H](Cc2ccccc2)N(CC2CCN(CCCCc3ccccc3)CC2)C1=O	none (no result: GLD-1 RNA inh, MEX-5 binding, BCLXL inh)
O=[N+]([O-])c1cnc(N2CCCCC2)c([N+](=O)[O-])c1	eLon inh 54.7 | E coli Lon conf inactive
COc1ccccc1CNC(=O)COC(=O)c1ccccc1-c1ccccc1	none
CC1(C)CC(=O)C2=C(C1)OC(N)=C(C#N)C2c1cc2c(cc1[N+](=O)[O-])OCO2 (stereo not given)	GLD-1 RNA inh 141.0, MEX-5 binding -55.7, eLon inh 103.7, BCLXL inh 185.8, Keap1-Nrf2 PPI 15.3 | Keap1 TSA inactive | Sypro dye melt inactive | E coli Lon conf 80.3
COc1ccc2ccccc2c1-c1sc(Nc2ccccc2)n[n+]1-c1ccc(F)cc1	none
COc1ccc(NS(=O)(=O)N2CCCCC2)cc1	none (no result: GLD-1 RNA inh, MEX-5 binding, BCLXL inh)
O=C(NC(=S)NNS(=O)(=O)c1ccccc1)c1cccnc1	MEX-5 binding inconclusive
Cc1nc(Cl)c2c(n1)NC1=C(O2)C(=O)CCC1	GLD-1 RNA inh 168.0, MEX-5 binding inconclusive, eLon inh 84.0, BCLXL inh 165.5, Keap1-Nrf2 PPI 27.6 | Keap1 TSA inactive | Sypro dye melt inactive | E coli Lon conf 143.5
COC(=O)CCCC1=CC2=C(c3ccccc3)C(=O)C(C)(OC(=O)C3CCCC3)C(=O)C2=CN1Cc1ccc(OC)cc1 (stereo not given)	none
Cc1cccc(OCC(=O)N2CCN(S(C)(=O)=O)CC2)c1	none
Cc1n[nH]c(C)c1N1C(=O)c2cccc3c(N4CCCCCC4)ccc(c23)C1=O	GLD-1 RNA inh active, MEX-5 binding -52.5, eLon inh 68.8, BCLXL inh active, Keap1-Nrf2 PPI 15.7 | Keap1 TSA inactive | E coli Lon conf inactive
CCOC(=O)CN(C(=O)CNC(=O)c1ccco1)C(C(=O)NC1CCCC1)c1ccccc1OCC (stereo not given)	none
CCCC1C2CN(C(C)C)CC=C2C(C#N)=C(N)C1(C#N)C#N (stereo not given)	GLD-1 RNA inh 131.7, MEX-5 binding -74.9, eLon inh 59.2, BCLXL inh 161.3, Keap1-Nrf2 PPI 20.2 | Keap1 TSA inactive | Sypro dye melt inactive | E coli Lon conf 18.4
Cc1ccc(NC(=O)CSc2nnc3c(n2)[nH]c2ccccc23)cc1	none
CCCCCCn1c(=O)[nH]c2nc3cc(N)c(C)cc3nc2c1=O	eLon inh 116.5, Keap1-Nrf2 PPI 27.3 (no result: GLD-1 RNA inh, MEX-5 binding, BCLXL inh) | Keap1 TSA inactive | Sypro dye melt inactive | E coli Lon conf 48.8
COc1cccc(OC)c1C(=O)Nc1ccc(S(=O)(=O)Nc2ncccn2)cc1	none
CN1CC=C2C(C#N)=C(N)C(C#N)(C#N)C(c3ccsc3)C2C1 (stereo not given)	GLD-1 RNA inh 70.2, MEX-5 binding inconclusive, eLon inh 60.1, BCLXL inh 105.9, Keap1-Nrf2 PPI 17.4 | Keap1 TSA inactive | E coli Lon conf 31.5
Oc1ccc2nnc3c(Br)cnn3c2c1	GLD-1 RNA inh 144.4, MEX-5 binding inconclusive, eLon inh 134.3, LANA DNA inh 67.5, BCLXL inh 174.9, Keap1-Nrf2 PPI 37.1 | Keap1 TSA inactive | E coli Lon conf 144.5
CCN(Cc1cccc(F)c1)C(=O)c1ccc2ccccc2n1	none
O=C(N/N=C/c1c[nH]c2ccccc12)c1cccc(Cl)c1	none
COc1ccc(CNc2nc3ccccc3n2C)c(OC)c1	none
CCOC(=O)c1c(=O)n(O)c2ccc(OC)cc2[n+]1[O-]	GLD-1 RNA inh 175.8, eLon inh 82.8, BCLXL inh 158.8, Keap1-Nrf2 PPI 19.3 | Keap1 TSA inactive | E coli Lon conf 28.8
CC1(C)CC2(C)Nc3ccccc3N2C(=S)N1 (stereo not given)	none
CCOC(=O)C1=C(CSc2nc3c(cc2C#N)CN(C)CC3)OC(N)=C(C#N)C1c1ccncc1 (stereo not given)	GLD-1 RNA inh 61.0, MEX-5 binding -50.9, eLon inh 35.1, BCLXL inh 114.4, Keap1-Nrf2 PPI 16.8 | Keap1 TSA inactive | E coli Lon conf inactive
N#Cc1c2c(c(=S)n(-c3ccccc3)c1N)CCCC2	eLon inh 34.2, BCLXL inh 34.7 | E coli Lon conf 22.8
CCCCNC(=O)CCC(=O)NNc1nc2ccccc2c2nc(C)nn12	none
CSc1ccc(CNC(=O)C2(C)CCN2C(C)C)cc1 (stereo not given)	none (no result: GLD-1 RNA inh, MEX-5 binding, LANA DNA inh, BCLXL inh, Keap1-Nrf2 PPI)
CC(=O)N/C(=C\c1ccccc1)C(=O)OCC(=O)Nc1ccc(C)c(S(=O)(=O)N(C)C)c1	none (no result: MEX-5 binding, BCLXL inh)
CN(C)CCNc1ccc2ncn3c4ccc(O)cc4c(=O)c1c23	eLon inh active, LANA DNA inh 113.6, Keap1-Nrf2 PPI 37.6 (no result: GLD-1 RNA inh, MEX-5 binding, BCLXL inh) | Keap1 TSA inactive | E coli Lon conf active
CCC1(c2ccccc2)NC(=O)N(CC(=O)Nc2ccc(OC)nc2)C1=O (stereo not given)	GLD-1 RNA inh 123.7, MEX-5 binding inconclusive, eLon inh 111.8, LANA DNA inh 88.3, BCLXL inh 166.8, Keap1-Nrf2 PPI 60.7 | Keap1 TSA inactive | E coli Lon conf 104.9
Oc1ccc2c(c1)OCC1(O)Cc3cc(O)c(O)cc3C21 (stereo not given)	eLon inh active, Keap1-Nrf2 PPI 18.2 (no result: GLD-1 RNA inh, MEX-5 binding, BCLXL inh) | Keap1 TSA inactive | E coli Lon conf active
COc1ccc(N=Nc2nc3cc(Br)c(Br)cc3n2C)c(OC)c1	GLD-1 RNA inh 197.8, eLon inh 162.9, BCLXL inh active, Keap1-Nrf2 PPI 12.6 (no result: MEX-5 binding) | Keap1 TSA inactive | E coli Lon conf 127.9
CCN(CC)CCN1C(=O)c2cccc3cc(N)cc(c23)C1=O	GLD-1 RNA inh 72.0, MEX-5 binding -68.6, eLon inh active, BCLXL inh 123.6, Keap1-Nrf2 PPI 13.5 | Keap1 TSA inactive | E coli Lon conf 52.7
COc1ccc(NS(=O)(=O)c2ccc(F)c(Cl)c2)cn1	GLD-1 RNA inh 99.5, eLon inh 57.9, BCLXL inh 102.9, Keap1-Nrf2 PPI 21.3 | Keap1 TSA inactive | E coli Lon conf inactive
COc1ccc2noc3c2c1C(=O)c1ccccc1-3	GLD-1 RNA inh 91.2, MEX-5 binding inconclusive, eLon inh active, LANA DNA inh 129.7, BCLXL inh 115.6, Keap1-Nrf2 PPI 106.1 | Keap1 TSA inactive | Sypro dye melt 6.24 | E coli Lon conf 116.3
CCOc1ccc(CCN2C(=O)C(=O)N([C@@H](CC(C)C)CN3CCC[C@H]3CN3C(=O)C(=O)NC[C@@H]3Cc3ccccc3)C[C@@H]2Cc2ccc(O)cc2)cc1	none (no result: GLD-1 RNA inh, MEX-5 binding, LANA DNA inh, BCLXL inh, Keap1-Nrf2 PPI)
